About 83,000 compounds went through this panel and 20% of them were active in at least one assay; those are over-represented in the sample as a whole.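 Assay: single dose, 48 h. Readout: percent growth (0 = no net growth; negative = cell death). Active: <10.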 Activity calls are given as the source filed them.
system: MDA-MB-435 melanoma; experiment: NCI-60 one-dose screen, 48 h (100 = growth as untreated, 0 = no growth, -100 = all killed); details: 10 µM unless noted
Description: Growth inhibition of the MDA-MB-435 human Melanoma tumor cell line is measured as a screen for anti-cancer activity. Cells are grown in 96 well plates and exposed to the test compound for 48 hours. Compounds are tested at a single concentration, which is 10^-5 M for most compounds. The reported endpoint is percent growth (GI% or GIPRCNT), where numbers from 0 - 100% represent growth inhibition, and numbers from -100% - 0 represent cell death. For example, a value of 40 represents 60% growth inhibition. A value of 0 means no net growth occurred over the course of the experiment. A value of -40 indicates 40% of cells at the beginning of the experiment died by the end of the experiment. A value of -100 means all cells are dead at the end of the experiment.
NCI-60 Human Tumor Cell Lines Screen was performed using the standard one-dose NCI protocol, which is described in more detail at https://dtp.cancer.gov/discovery_development/nci-60/default.htm.
Compounds with GIPRCNT values below 10 were considered active. Activity score was based on GIPRCNT using the following formula: […]
Score is 0 for GIPRCNT values of 100 or above, 50 for GIPRCNT values of 0, and 100 for GIPRCNT values of -100.

SMILES | growth
COc1cc2cc(Oc3cccc(NC(=O)Nc4cc(C(F)(F)F)cc(C(F)(F)F)c4)c3)c(C)nc2cc1OC | -2.55% (active)
O=C(CCN1CCCC1)Nc1ccc2c(NCCCCc3ccccc3)c3ccccc3nc2c1 | -91.2% (active)
CNC(=O)c1cncc(Cn2nc(C)c(NC(=O)c3ccc(COc4ccc(C(F)(F)F)cc4C)cc3)c2C)c1 | 66.6% (inactive)
CCC(=O)Oc1ccc(/C(=C(\C)c2ccccc2)c2ccc(OCCN3CCCCC3)cc2)cc1 | 81.4% (inactive)
COc1ccc(C(=O)CC#N)cc1 | 132% (inactive)
CNC(=O)c1cccc(Cn2nc(C)c(NC(=O)c3ccc(COc4ccc(C(F)(F)F)cc4C)cc3)c2C)n1 | 43.2% (inactive)
Cc1ccc(-c2[nH][nH]c(=O)c2-c2nc3ccccc3s2)cc1 | 100% (inactive)
Cc1cc2c(C(=O)NCC#N)cccc2n1-c1nc2c(c(NCc3ccccc3)n1)CCCC2 | -59.8% (active)
Cn1c2ccccc2c2c3c(c4c5ccccc5n(C)c4c21)C(=O)OC3 | 103% (inactive)
CN(C)CCn1c2ccc(Br)cc2c2nc3ccccc3nc21 | 41.8% (inactive)
O=c1[nH]nc(-c2ccccc2)c2sc3ncc(-c4ccc(Br)cc4)n3c12 | -25.7% (active)
O=C1c2ccccc2CCC12OC2c1cn(-c2ccccc2)nc1-c1ccc(Cl)cc1 (stereo not given) | 100% (inactive)
N#C/C(=C\c1c(-c2ccccc2)[nH]c2ccccc12)C(=O)c1ccc(Cl)cc1 | 13.5% (inactive)
O=C(CCN1CCCC1)c1ccc([N+](=O)[O-])cc1 | 107% (inactive)
Cc1ccc(S(=O)(=O)NNC(=O)/C(=C\c2ccc(Cl)cc2)c2nc3ccccc3s2)cc1 | 96.9% (inactive)
O=C(O)c1ccc2c(c1)C(=O)N(Cc1ccccc1)C2=O | 106% (inactive)
O=C(CCN1CCCC1)Nc1ccc2c(Nc3ccc(Br)cc3)c3ccccc3nc2c1 | -88% (active)
CCNC(=O)Oc1ccc(/C(=C(\C)c2ccccc2)c2ccc(OCCN(CC)CC)cc2)cc1 | 71% (inactive)
CN(C)c1ccc(Nc2c3ccccc3nc3cc(NC(=O)CCN4CCCC4)ccc23)cc1 | -94.4% (active)
CCCCCN1C=C/C(=C\C(=O)N(C)c2ccc(OC(F)(F)F)cc2)c2ccccc21 | 105% (inactive)

SMILES | growth
O=S(=O)(NCCCNc1nccc(-c2c(-c3cccc(F)c3)nc3sccn23)n1)c1cccc(F)c1 | 24% (inactive)
C=C1C(=O)O[C@H]2[C@H]1CC/C(COC(=O)NCc1c[nH]c3ccc(Cl)cc13)=C\CC[C@@]1(C)O[C@@H]21 | -88.4% (active)
O=C(Cn1c[n+](CC(=O)c2ccc([N+](=O)[O-])cc2)c2ccccc21)Nc1cccc2cccnc12 | 60% (inactive)
C#Cc1cccc(NC(=O)Nc2cccc(NC(=O)CCl)c2)c1 | -39.8% [8.25 µM] (active)
N/C(=N\C(N)=N\c1nc2ccccc2s1)c1cccc(Cl)c1 | 99.3% (inactive)
COc1cc2nc(-c3ccc(C(F)(F)F)cc3)cc(OCCCN3CCOCC3)c2cc1OC | -26% (active)
N#C/C(=C\c1ccc([N+](=O)[O-])s1)c1nc2cc(Br)ccc2s1 | 0.206% (active)
O=C(Nc1ncc(Cc2cc(Cl)ccc2Cl)s1)c1cccs1 | 4.2% (active)
O=c1c2c(c(=O)n1O)c1c3ccc[nH]c3nc1c1nc3[nH]cccc3c12 | 96.3% (inactive)
CCCCCN1C=C/C(=C\C(=O)n2ccc3ccccc32)c2ccccc21 | 96.1% (inactive)
O=C(Cn1c[n+](CC(=O)c2ccc(-c3ccccc3)cc2)c2ccccc21)Nc1cccc2cccnc12 | 7.5% (active)
CCc1ccc(CNc2ccc(N3CCOCC3)c(C(=O)O)c2)cc1 | 108% (inactive)
N=C1C(c2nc3ccccc3s2)=C(O)CN1c1cc(Cl)cc(Cl)c1 | 41.6% (inactive)
Cc1cnc(C(=O)Nc2nc3ccc(S(=O)(=O)Nc4ccc(C(C)(C)C)cc4)cc3[nH]2)cn1 | -64.6% (active)
CCc1c(Cl)nc(N)nc1Nc1ccc(C)c(C)c1 | 99.6% (inactive)
COc1cc(/C=N/O)nc(-c2ccccn2)c1 | 23.6% (inactive)
N#CC1=C(/N=C/c2ccccc2)Oc2c(ccc3ccccc23)C1c1ccc([N+](=O)[O-])cc1 (stereo not given) | 101% (inactive)
CC(=O)Nc1cccc(-c2ccc3c(c2)NC(=O)/C3=C\c2ccc[nH]2)c1 | 25.6% (inactive)
O=C(C[n+]1cccc2ccccc21)c1ccc(O)c(O)c1 | 88.1% (inactive)
CC1(C)CC[C@]2(C(=O)O)CC[C@]3(C)C(=CC[C@@H]4[C@@]5(C)Cc6c([nH]c7ccccc67)C(C)(C)[C@@H]5CC[C@]43C)[C@@H]2C1 | 79.3% (inactive)

From PubChem BioAssay (NCI)
